This note sets out measurements from PubChem BioAssay (NCATS).

A short description of test [1]: qHTS of pediatric cancer cell lines to identify multiple opportunities for drug repurposing: Primary screen for Rh41 cells (AID 1347108). Also: nearly all actives have a fitted effect of over 70% in size. The essentials: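 CRCs from 8- or 11-point titrations (lowest final 0.59 nM NPC, 0.78 nM MIPE). Cell viability: CellTiter-Glo after 48 h incubation, 15 min room-temperature development, luminescence imaging.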
(In qHTS, concentration-response curves come from the screen itself.)

Test [2] can be described thus: qHTS of pediatric cancer cell lines to identify multiple opportunities for drug repurposing: Confirmatory screen for NB1643 cells (AID 1347109). Also: nearly all actives have a fitted effect of over 45% in size. Put shortly:
(§1)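 Cells (500-1,000/well) in growth media were settled 5 h at 37 degrees C, then given compounds for 48 h. Viability was read as CellTiter-Glo luminescence. Primary runs used MIPE at 11 points (0.78 nM-46 µM) and NPC at 8 points (0.59 nM-46 µM); follow-ups used 11 points.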

The nature of test [3]: qHTS of pediatric cancer cell lines to identify multiple opportunities for drug repurposing: Confirmatory screen for A673 cells (AID 1347110).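 Also: cells exposed to compound for 48 h before the viability read; nearly all actives have a fitted effect of over 65% in size.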 Put shortly:
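A673 cells seeded at 500-1,000 cells/well, rested 5 h, then dosed; primary MIPE 11-point (0.78 nM to 46 µM), NPC (0.59 nM to 46 µM); confirmatory 11-point. CellTiter-Glo luminescence after 48 h.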

Test [4] is described as follows: qHTS of pediatric cancer cell lines to identify multiple opportunities for drug repurposing: Confirmatory screen for SK-N-MC cells (AID 1347111).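 Also: cells exposed to compound for 48 h before the readout; nearly all actives have a fitted effect of over 70% in size.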 Put shortly:
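Metabolically active cells were quantified by ATP-dependent luminescence (CellTiter-Glo, 15 min at room temperature) following 48 h treatment. Cells had been plated at 500-1,000 per well and settled for 5 h beforehand.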

Test [5] is described as follows: qHTS of pediatric cancer cell lines to identify multiple opportunities for drug repurposing: Confirmatory screen for BT-12 cells (AID 1347112). Also: nearly all actives have a fitted effect of over 55% in size. The essentials: as §1
The nature of test [6]: qHTS of pediatric cancer cell lines to identify multiple opportunities for drug repurposing: Confirmatory screen for DAOY cells (AID 1347114). Also: nearly all actives have a fitted effect of over 65% in size. The essentials: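 Viability measured as metabolically active cells via CellTiter-Glo luminescence following 48 hours of compound exposure, 11-point dilutions in confirmatory testing. 500-1,000 cells/well plated 5 hours before dosing; controls were DMSO and 2.3 µM bortezomib.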

The nature of test [7]: qHTS of pediatric cancer cell lines to identify multiple opportunities for drug repurposing: Confirmatory screen for NB-EBc1 cells (AID 1347115).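 Also: cells exposed to compound for 48 h before the viability read; nearly all actives have a fitted effect of over 45% in size.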 Put shortly: as §1
Test [8] is described as follows: qHTS of pediatric cancer cell lines to identify multiple opportunities for drug repurposing: Confirmatory screen for TC32 cells (AID 1347118).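 Also: cells exposed to compound for 48 h before the read; nearly all actives have a fitted effect of over 65% in size.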 Put shortly:
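Luminescent CellTiter-Glo read-out of metabolically active TC32 cells after 48 h compound exposure. Primary: MIPE 11-point, 0.78 nM–46 µM; NPC 8-point, 0.59 nM–46 µM. Confirmatory: 11-point dilutions.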

The nature of test [9]: qHTS of pediatric cancer cell lines to identify multiple opportunities for drug repurposing: Confirmatory screen for MG 63 (6-TG R) cells (AID 1347119). Also: nearly all actives have a fitted effect of over 55% in size. Put shortly: as §1
A short description of test [10]: qHTS of pediatric cancer cell lines to identify multiple opportunities for drug repurposing: Confirmatory screen for control Hh wild type fibroblast cells (AID 1347121). Also: nearly all actives have a fitted effect of over 70% in size. The essentials:
as §1

“And” between values parts separate entries of the source, which are not always exact repeats. Identical values can stand only once. Records with an inconclusive call do not appear. The source made the active and inactive calls. Calls follow the shape of the dose curve; as a rule, active = well fitted curve in the direction sought with a large enough effect; inconclusive = small, poorly fitted or top-dose-only effect, or another doubt; inactive = no such curve, though single readings can be large; an effect the other way counts as inactive or inconclusive.
Potency is read from the fitted curve at half-maximal effect.

With `Cc1ccc([N+](=O)[O-])[c]2c1[O][Hg]2`, the Potency in test [1] is 0.668 µM (active); in test [2], 0.737 µM (active); in [3] it was 0.737 µM (active); in test [4], 0.233 µM (active); in test [5], 4.14 µM (active); in test [6], 5.22 µM (active). In addition, the Potency in test [7] was 2.93 µM (active); in [8], 0.261 µM (active); in test [9], 5.22 µM (active); in test [10] it was 16.5 µM (active).

For `CCc1ccc(C2CCNCC2)cc1`, the Potency entry in [1], in test [2], in test [3], in test [4], in [5] and in test [6] was “inactive” throughout. The Potency result in [7], in [9] and in test [10] was “inactive” throughout.

On to `CCCCCCCCC(=O)NCc1ccc(O)c(OC)c1`, for which the Potency entry in [1], in test [2], in test [3], in test [5], in test [6] and in test [7] was “inactive” each time. Further, the Potency result in test [9] and in test [10] was “inactive” throughout. For the same compound, the Potency in test [8] was 5.22 µM (active).

Regarding `C[C@@H]1C[C@@H]([C@H](O)CC2CC(=O)NC(=O)C2)C(=O)[C@@H](C)C1`, the Potency in test [1] is 4.69 µM (active); in test [3] it was 1.65 µM (active); in [4] it was 928 nM (active) and 1.31 µM (active); in [5], 2.93 µM (active); in [8] it was 465 nM (active) and 522 nM (active). For the same compound, the Potency result in [6] and in test [10] was “inactive” in each case.

For `C[C@]12CC[C@H]3[C@@H](CCC4=CC(=O)CC[C@@H]43)[C@@H]1CC[C@@H]2O`, in test [1], the Potency entry is “inactive”.

In the case of `CCOC(=O)NC(C)(C)Cc1ccc(Cl)cc1`, in test [1], the Potency result is “inactive”.

Take `C[C@]12CC[C@H]3[C@@H](CC=C4C[C@@H](O)CC[C@@]43C)[C@@H]1CC[C@@H]2O`: the Potency result in test [1] was “inactive”.

For the compound `Cc1nc2ccccc2c(=O)n1-c1ccccc1Cl`, in [1], the Potency entry is “inactive”.

Consider `COc1ccc2c(C(=O)c3ccc(Cl)cc3)c(C)n(CC(=O)O)c2c1`, for which the Potency entry in test [2], in test [5], in test [6], in test [7], in [9] and in test [10] was “inactive” throughout. In addition, the values for the Potency in [3], in test [4] and in test [8] were 7.37 µM (active), 10.4 µM (active) and 16.5 µM (active), respectively.

With `C[C@]12C=CC(=O)C=C1CC[C@@H]1[C@@H]2CC[C@@]2(C)[C@H]1CC[C@]2(C)O`, the Potency result in [1] is “inactive”.

Take `CC1Sc2c(C(=O)O)c(=O)c3cc(F)c(N4CCNCC4)cc3n21` (stereo not given): the Potency entry in [1], in test [2], in test [5], in test [7] and in test [10] was “inactive” in each case. Further, the figures for the Potency in test [4] and in test [8] were 14.7 µM (active) and 18.5 µM (active), respectively.

For `CN1[C@@H]2CC[C@H]1CC(OC(=O)c1cc(Cl)cc(Cl)c1)C2` (stereo not given in full), the Potency result in test [1], in [2], in [3], in test [4], in [5] and in test [7] was “inactive” in each case. The Potency result in test [8], in test [9] and in test [10] was “inactive” each time.

With `COP(=S)(OC)Oc1ccc(Sc2ccc(OP(=S)(OC)OC)cc2)cc1`, the Potency entry in test [1] is “inactive”.

`COc1ccc(C(=O)N2CCCC2=O)cc1`: the Potency entry in test [1], in test [3], in test [6] and in test [10] was “inactive” each time. Further, the Potency in test [8] was 14.7 µM (active); in test [9], 29.3 µM (active).

`COC(=O)C1=CCCN(C)C1`: the Potency entry in test [1], in test [2], in [3], in [5], in test [6] and in [7] was “inactive” throughout. Also, the Potency result in [9] and in [10] was “inactive” throughout. For the same compound, the values for the Potency in test [4] and in [8] were 18.5 µM (active) and 10.4 µM (active), respectively.

For `CC[n+]1c(-c2ccccc2)c2cc(N)ccc2c2ccc(N)cc21`, the Potency was 3.35 µM (active) in test [1]; 11.7 µM (active) in test [2]; 3.29 µM (active) in test [3]; 2.08 µM (active) in test [4]; 1.47 µM (active) in [5]; 13.1 µM (active) in [6]. Besides, the Potency in test [7] was 5.22 µM (active); in [8] it was 1.17 µM (active); in test [9], 5.85 µM (active); in test [10], 9.27 µM (active).

As for `CCCCCCCCCCCC[N+](C)(C)CCOc1ccccc1`, the Potency in test [1] was 16.8 µM (active); in test [2], 11.7 µM (active); in [3], 8.27 µM (active); in [4], 7.37 µM (active); in test [6], 18.5 µM (active); in [8], 7.37 µM (active). For the same compound, the Potency in [9] was 20.8 µM (active).

`O=C(O)Cc1ccccc1`: the Potency result in test [1], in test [3], in [6], in test [7] and in [10] was “inactive” each time.

For the compound `CCN(CC)Cc1nccn1-c1ccc([N+](=O)[O-])cc1C(=O)c1ccccc1Cl`, the Potency result in test [1] was “inactive”.

Turning to `ClC1=C(Cl)C2(Cl)C(CBr)CC1(Cl)C2(Cl)Cl` (stereo not given), the Potency result in test [1], in test [2], in [5], in test [6], in [7] and in test [9] was “inactive” throughout. For the same compound, the Potency result in [10] is “inactive”. Moreover, the Potency in [4] is 10.4 µM (active).

On to `CN(C)C(=S)SSC(=S)N(C)C`, for which the Potency in test [1] is 0.211 µM (active); in test [2] it was 1.31 µM (active); in [3], 0.329 µM (active); in test [4], 0.928 µM (active); in [7], 0.928 µM (active); in [8], 1.04 µM (active). Moreover, the Potency entry in [10] was “inactive”.

Consider `CCOC(C(=O)OCCN(C)C)(c1ccccc1)c1ccccc1`, for which the Potency entry in test [1] was “inactive”.

Regarding `C[C@@H]1O[C@@H](O[C@@H]2C=C3CC[C@@H]4[C@H](CC[C@]5(C)[C@@H](c6ccc(=O)oc6)CC[C@]45O)[C@@]3(C)CC2)[C@H](O)[C@H](O)[C@H]1O`, the Potency in test [2] is 0.0827 µM (active); in test [3], 0.0585 µM (active); in test [4], 0.0293 µM (active); in [5] it was 0.0414 µM (active); in test [7], 0.0293 µM (active); in test [8], 0.0233 µM (active). For the same compound, the Potency in test [9] was 0.0083 µM (active).

On to `CCC1(c2cccc(O)c2)CCCCN(C)C1` (stereo not given), for which the Potency entry in test [1] is “inactive”.

On to `CC1COC2(c3ccccc3Cl)c3cc(Cl)ccc3NC(=O)CN12` (stereo not given), for which, in test [1], the Potency result is “inactive”.

For `CN1CCC(N(Cc2ccccc2)c2ccccc2)CC1`, the Potency result in test [1] was “inactive”.

For `COCC(=O)N(c1c(C)cccc1C)C(C)C(=O)OC` (stereo not given), the Potency result in test [1] was “inactive”.

On to `CCCC[N+]1(C)[C@@H]2CC(OC(=O)[C@H](CO)c3ccccc3)C[C@H]1[C@@H]1O[C@@H]12` (stereo not given in full), for which the Potency entry in test [1] is “inactive”.

On to `COc1ccc2[nH]cc(CCN(C(C)C)C(C)C)c2c1`, for which, in test [1], the Potency entry was “inactive”.

For the compound `O=C(NC(=O)c1c(F)cccc1F)Nc1cc(Cl)c(OC(F)(F)C(F)C(F)(F)F)cc1Cl` (stereo not given), the Potency result in test [1] is “inactive”.

Regarding `CCC(OC(C)=O)C(CC(C)NC)(c1ccccc1)c1ccccc1` (stereo not given), the Potency in [1] is 31 µM (active).

Regarding `C[C@]12CC[C@H]3[C@@H](CCC4=CC(=O)CC[C@@]43C)[C@@H]1CC[C@@H]2C(=O)O`, in [1], the Potency entry was “inactive”.

As to `O=C(CBr)Nc1ccc(Cl)cc1C(=O)c1ccccc1F`, the Potency entry in test [1] is “inactive”.

As for `CCNc1nc(Cl)nc(NCC)n1`, in test [1], the Potency result is “inactive”.

In the case of `CC(C)C(Br)C(=O)NC(N)=O` (stereo not given), the Potency result in test [1] is “inactive”.
